An excerpt weighted towards active compounds, which were near 5.2% of everything screened.
mIDH1 inhibitor: human IDH1 R132H inhibition. Potency, µM (highest dose often 76.6 µM), most hits filed as inhibitors. IDH1-R132H enzyme, NADPH consumption, diaphorase/resazurin fluorescence. AID 602179. actives 0.093% (n = 390,000). O75874; also: nearly all actives have a fitted effect of over 65% in size
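IDH1-R132H (0.5 ug/mL) preincubated 30 min with compound, then NADPH (0.016 mM) and alpha-KG (2 mM) added; 80 min at RT, pH 7.5. Remaining NADPH coupled via diaphorase/resazurin to fluorescence (540/590 nm); concentration-response curves normalized to no-enzyme control.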
VDR inhibitor: inhibitors of human vitamin D receptor | P11473 | VDR-SRC2-3 peptide fluorescence polarization, 2 h | Potency, µM, most hits filed as inhibitors | actives 0.93% (n = 400,000) | AID 504847
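Measured by FP: displacement of SRC2-3 coactivator peptide from VDR by library compounds, following a two-hour ambient incubation.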
Sfp PPTase inh: blocks B. subtilis Sfp PPTase activity | Q9F4F7 | Biochemical Sfp PPTase activity, qHTS | Potency, µM, most hits filed as inhibitors | actives 3.5% (n = 310,000) | AID 1490;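 also: the enzyme is Sfp with the accession as filed and its product quenches rhodamine fluorescence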
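Reaction rates are the 30-min fluorescence difference (ex 525, em 598 nm) in wells containing 15 nM Sfp, 5 uM rhodamine-CoA and 12.5 uM BHQ-2-YbbR at pH 7.6 with 10 mM MgCl2.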
TrxR1 substrate: substrates of rat thioredoxin reductase 1 | O89049 | purified TrxR1 substrate turnover, NADPH consumption readout | Potency, µM (top dose mostly 114 µM) | actives 0.01% (n = 390,000); also: nearly all actives have a fitted effect of over 50% in size
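Rat TrxR1, dispensed at 90 nM, was prereduced with 400 uM NADPH (final) for 5 min at ~22 deg C, then incubated with compound 15 min before 400 uM selenite. A first-read NADPH fluorescence drop versus no-compound background flagged substrates.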
TrxR1 inh: blocks rat thioredoxin reductase 1 | O89049 | recombinant rTrxR1, NADPH fluorescence consumption, selenite substrate | Potency, µM (titrated, usually from 114 µM), hits mostly inhibitors | actives 1% (n = 390,000) | AID 588453; also: nearly all actives have a fitted effect of over 65% in size
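Rat TrxR1 (90 nM in the dispensed reagent) was pre-reduced with 400 uM NADPH for 5 min at room temperature, then incubated with compound for 15 min. After 400 uM selenite was added, NADPH fluorescence (Ex 340/Em 450 nm) was followed for 8 min.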
PLK1 PBD block: inhibitors of human PLK1 polo-box domain binding | actives 2.8% (n = 360,000) | Potency, µM, usual class: inhibitors | Plk1 PBD binding of FITC phosphopeptide, fluorescence polarization | AID 720504; also: series mostly up to about 57 µM; nearly all actives have a fitted effect of over 65% in size
Target sequence (P53350 whole entry, looked up, the tested form may be a part): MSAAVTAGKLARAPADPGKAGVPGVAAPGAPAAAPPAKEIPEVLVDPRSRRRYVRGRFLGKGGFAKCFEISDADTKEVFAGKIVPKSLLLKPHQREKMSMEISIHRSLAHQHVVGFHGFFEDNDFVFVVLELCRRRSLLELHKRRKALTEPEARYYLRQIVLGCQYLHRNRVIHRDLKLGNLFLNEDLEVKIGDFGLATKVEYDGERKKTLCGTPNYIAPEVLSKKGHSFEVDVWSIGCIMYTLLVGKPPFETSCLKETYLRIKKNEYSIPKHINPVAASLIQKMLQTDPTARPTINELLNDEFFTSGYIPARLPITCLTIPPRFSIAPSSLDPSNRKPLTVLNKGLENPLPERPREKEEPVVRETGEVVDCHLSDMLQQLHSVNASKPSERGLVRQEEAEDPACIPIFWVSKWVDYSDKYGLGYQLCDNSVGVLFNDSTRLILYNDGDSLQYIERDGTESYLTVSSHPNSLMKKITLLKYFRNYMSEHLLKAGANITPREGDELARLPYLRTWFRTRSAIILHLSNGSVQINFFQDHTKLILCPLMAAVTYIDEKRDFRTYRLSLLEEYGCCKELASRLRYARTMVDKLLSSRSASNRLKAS
Large screens that a line does not name were inactive; ! = not active in a repeat. Calls follow the shape of the dose curve; as a rule, active = well fitted curve in the direction sought with a large enough effect; inconclusive = small, poorly fitted or top-dose-only effect, or another doubt; inactive = no such curve, though single readings can be large; an effect the other way counts as inactive or inconclusive.

CCNc1ccc(C(=O)OCC(=O)N2CCCC2)cc1[N+](=O)[O-]	VDR inhibitor inconclusive, PLK1 PBD block 26.7µM
Cc1ccc(C(=O)Nc2cccnc2)cc1S(=O)(=O)N1CCCCC1	VDR inhibitor inconclusive, PLK1 PBD block 17µM
Cc1cc2oc(=O)cc(CN3CCCC3)c2cc1Cl	none (no result: mIDH1 inhibitor, VDR inhibitor, Sfp PPTase inh, TrxR1 substrate, TrxR1 inh)
COc1ccc(C(=O)OCC(=O)Nc2ncc([N+](=O)[O-])s2)cc1OC	VDR inhibitor inconclusive, PLK1 PBD block 9.5µM (no result: Sfp PPTase inh)
O=C(N/N=C/c1c(Cl)cccc1Cl)c1ccc(F)cc1	none
CC(/C=N/NC(=O)Cc1cccn1C)=C\c1ccco1	Sfp PPTase inh 40µM, TrxR1 inh inconclusive
CC1CCN(CCCNC(=O)c2ccc3c(=O)n(Cc4ccc(Cl)cc4)c(=S)[nH]c3c2)CC1	Sfp PPTase inh 79µM
O=C(CSc1nnc(CNc2cccc(C(F)(F)F)c2)n1Cc1ccco1)NCc1ccco1	TrxR1 inh 15.8µM, PLK1 PBD block 29.9µM
CCCC(=O)NC(c1ccco1)c1cc([N+](=O)[O-])c2cccnc2c1O (stereo not drawn)	Sfp PPTase inh 14µM, PLK1 PBD block inconclusive
CCC(=O)Nc1ccc2oc(-c3cccc(C)c3)nc2c1	VDR inhibitor inconclusive, PLK1 PBD block 3µM
COc1ccc(/C=C2\SC(=S)N(CCCC(=O)NNC(=O)c3ccccc3O)C2=O)cc1	PLK1 PBD block 24µM
O=S(=O)(Nc1cccc2cccnc12)c1ccc2ccccc2c1	none (no result: mIDH1 inhibitor, PLK1 PBD block)
CCOC(=O)c1cc(CC)sc1NC(=O)c1cc(OCC)c(OCC)c(OCC)c1	VDR inhibitor inconclusive, PLK1 PBD block 26.7µM
[O]=[Bi][O][Bi]=[O]	none (no result: mIDH1 inhibitor, TrxR1 substrate, TrxR1 inh, PLK1 PBD block)
O=C(O)c1ccc(Cl)cc1Nc1nc2cc(Cl)ccc2o1	VDR inhibitor inconclusive, PLK1 PBD block 19µM
Cc1ccc(CN2CCN(/N=C/c3cc(Br)cc(Br)c3O)CC2)cc1	VDR inhibitor inconclusive, PLK1 PBD block 17µM
CN(C)c1ccc(/C=C2/CCCc3c2nc2ccccc2c3C(=O)O)cc1	TrxR1 inh inconclusive (no result: mIDH1 inhibitor, VDR inhibitor, Sfp PPTase inh, PLK1 PBD block)
COC(=O)c1c(NC(=O)Nc2ccc(Cl)cc2)sc(C)c1C	none
Cn1cnc([N+](=O)[O-])c1Sc1nc2ccccc2[nH]1	Sfp PPTase inh inconclusive, TrxR1 inh 3.5µM
Cc1ccc(C#CC2C=CC(Oc3ccc4c(c3)OCO4)C(CO)O2)c(C)c1 (stereo not drawn)	none (no result: mIDH1 inhibitor, VDR inhibitor, TrxR1 substrate, TrxR1 inh, PLK1 PBD block)
CC[C@H](C)[C@H](NC(=O)[C@H](CC(C)C)NC(=O)[C@H](CC(N)=O)NC(=O)[C@@H](NC(=O)[C@@H](N)Cc1ccc(O)cc1)[C@@H](C)CC)C(=O)N[C@@H](Cc1ccc(O)cc1)C(=O)N[C@@H](CCCN=C(N)N)C(=O)N[C@@H](CC(C)C)C(=O)N[C@@H](CCCN=C(N)N)C(=O)N[C@@H](Cc1ccc(O)cc1)C(N)=O	Sfp PPTase inh inconclusive (no result: mIDH1 inhibitor, TrxR1 substrate, TrxR1 inh, PLK1 PBD block)
CC1CCN(c2[nH]c(=S)c(C#N)c3c2CCCC3)CC1	Sfp PPTase inh 32µM, PLK1 PBD block inconclusive
CCCCCCC1(C)NC(c2ccc3c(c2)OCO3)=CC(c2cc(Br)ccc2O)N1 (stereo not drawn)	none (no result: mIDH1 inhibitor, Sfp PPTase inh, PLK1 PBD block)
CCCNC(=O)c1noc2c1CCc1cc(OC)ccc1-2	TrxR1 inh inconclusive, PLK1 PBD block 26.7µM
O=C(c1ccco1)N1CCN(S(=O)(=O)c2ccccc2[N+](=O)[O-])CC1	PLK1 PBD block 30µM
CSCC[C@H](N)C(=O)NC[C@H]1CC[C@H](C(=O)N[C@@H](Cc2ccccc2)C(=O)O)CC1	none
Cc1ccc(OCC(=O)NCC2(N(C)C)CCCCC2)cc1C	none (no result: Sfp PPTase inh, PLK1 PBD block)
CC(=O)NCCCC(=O)NNC1CC(=O)N(c2cccc(Cl)c2)C1=O (stereo not drawn)	VDR inhibitor inconclusive, Sfp PPTase inh inconclusive, TrxR1 inh 14.1µM
O=C(c1cccs1)c1ccccc1Cc1cccs1	none (no result: Sfp PPTase inh)
CCN(CC)CCCNC(=O)CCC(=O)NNc1nc2ccccc2c2nc(C)nn12	VDR inhibitor 79.4µM!
O=C(CN(Cc1cccs1)C(=O)c1csnn1)NC1CCCC1	PLK1 PBD block 27µM
N#Cc1cccc(NC(=O)c2cncn2-c2ccccc2)c1	none
O=c1oc2ccccc2c(N2CCCCC2)c1CN1CCCC1	none
COc1ccccc1CNC(=O)CSC1=NCCS1	VDR inhibitor inconclusive, PLK1 PBD block inconclusive
CCCCNC(=O)c1nn(-c2ccc(C)cc2)c(=O)n(C)c1=O	none (no result: Sfp PPTase inh, PLK1 PBD block)
